In PubChem BioAssay AID463173 (ICCB-Longwood Screening Facility, Harvard Medical School, 2010) one finds survival data, which are given here for 31 molecules.

Each structure is given as a SMILES string. Hit rate of the full screen: of about 52,000 compounds, about 1,700 (3.3%) were called active. Rule as the data show it: active = survival mostly below about 52% (no sharp cut-off); inactive = mostly above about 56%. What follows is part of a selection rich in actives, with near analogues and random picks from the rest.

The test system of the test is Wild type. Description: growth inhibition of S. aureus wild type versus tarO mutant, primary screen, teichoic acid synthesis inhibitors, RN4220, OD600 (AID 463173). The following applies: S. aureus RN4220 wild type/DeltatarO growth, OD600, 18 h, stronger effect = lower value, screened at 18.75 µg/mL (by protocol).
`Cc1cccc(CNC(=O)Cn2c(-c3cccs3)cc3ccccc32)c1`: the survival was 135% (inactive). On to `CCC(=O)N1CCc2cc(Br)cc(S(=O)(=O)N3CCCC(C(=O)Nc4ccc(C(C)C)cc4)C3)c21` (stereo unspecified), for which the survival is 106% (inactive). Regarding `Cc1cccc(NC(=O)Cn2nnc(C(=O)NCc3cccs3)c2N)c1`, the survival was 89% (inactive).

With `CN(C)c1ccc(N/C=C(\C#N)c2nc3ccccc3[nH]2)cc1`, the survival was 118% (inactive).

As to `CCCCN1C(=O)CN(C2CCCCCC2)C(=O)C1c1ccc(OCC)c(OC)c1` (stereo unspecified), the survival is 78% (inactive). The result for `CCn1c(CN2CCOCC2)nc2cc(NC(=O)c3ccc([N+](=O)[O-])cc3)ccc21` reads 90% (inactive); that for `COc1cc2[nH]c(=O)n(CCCC(=O)N(C)Cc3ccccc3)c(=O)c2cc1OC`, 68% (inactive); that for `COC(=O)c1cc2oc(C)cc2n1Cc1ccc(Br)cc1F`, 48% (inactive).

Take `Cc1ccc(-n2ncc3c(N4CCN(c5ccccc5)CC4)ncnc32)cc1C`: the survival was 69% (inactive). Under `Nc1nc2cc3c(cc2s1)OCCO3` stands 113% (inactive). `O=C(CSCc1cccc(F)c1)NCc1ccccc1`: the survival is 85% (inactive).

As for `CCOc1ccccc1NC(=O)Cn1nc2c3cc(F)ccc3n(Cc3cccc(C)c3)cc-2c1=O`, the survival was 81% (inactive). Under `CS(=O)(=O)N1CCC(N2CCN(Cc3ccc(F)cc3)C(=O)C2=O)CC1` stands 81% (inactive); under `Cc1ccc(CNC(=O)CSc2n[nH]c(-c3ccc(F)cc3)n2)cc1`, 124% (inactive); under `Cc1ccc(OCc2nc3ccccc3n2CCOc2ccc(Cl)cc2)cc1`, 26% (active). `CCCCn1cnc2cc(NCc3ccc(OCC)cc3)ccc21`: the survival was 4% (active). The result for `O=C(CCc1nc2cccnc2n1Cc1cccs1)Nc1cccc(C(F)(F)F)c1` reads 79% (inactive). The result for `CCCCn1c(SCC(=O)N2CCCCCC2)nnc1-c1ccoc1C` reads 98% (inactive).

Take `CCOCCc1nn2c(=O)cc(COC(=O)c3ccccc3OC)nc2s1`: the survival is 78% (inactive). For `CCOc1c(CC2C(=O)Nc3ccc(Br)cc32)cccc1OC` (stereo unspecified), the survival is 99% (inactive). For `Cc1c(Cl)cccc1NC(=O)CSc1nc2ncccc2o1`, the survival was 1% (active). With `Cc1nc2cc(NC(=O)Nc3ccccc3Cl)ccc2n1C`, the survival is 109% (inactive).

Consider `COc1ccc(OC)c(NC(=O)CSC2=Nc3ccccc3C3=NC(CCC(=O)NCc4ccco4)C(=O)N23)c1` (stereo unspecified), for which the survival is 70% (inactive).

Regarding `O=C(NCc1ccccc1Cl)C1CCCN(c2ncnc3onc(-c4ccc(F)cc4)c23)C1` (stereo unspecified), the survival was 65% (inactive). Regarding `Cc1cc(C)c(S(=O)(=O)N2CCN(Cc3nc4ccc(C)cc4o3)CC2)c(C)c1`, the survival was 73% (inactive).

On to `O=C(NC1CCCC1)c1c[nH]c2ccc(S(=O)(=O)Nc3cccc(C(F)(F)F)c3)cc2c1=O`, for which the survival was 11% (active). In the case of `Cc1cccc(C(=O)n2nc(-c3cccnc3)nc2NCc2ccccc2)c1`, the survival was 106% (inactive).

As for `CC1CCCN(CCCNC(=O)c2cc(Sc3ccc(F)cc3)nc3ccccc23)C1` (stereo unspecified), the survival is 14% (active). As for `COc1ccccc1C(=O)Nc1c(C(=O)c2ccccc2)oc2ccccc12`, the survival was -3% (active).

On to `COc1ccc2c(c1)c1c(c(=O)n(-c3ccccc3C)c(=O)n1C)n2C`, for which the survival is 81% (inactive). As to `CCn1c(=O)c2cc(C(=O)N(C)c3cc(C)ccc3C)sc2c2ccccc21`, the survival was 125% (inactive).
